# In PubChem BioAssay AID624351 (Southern Research Specialized Biocontainment Screening …, 2012):
# The whole screen tested about 2,400 compounds, of which about 1,400 (58%) were called active. So high a share suggests a set chosen from earlier hits. The list shows a part of the results. Unmarked numbers belong to inactive results.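 How the source made its calls: active means inhibition of 30% or more at any tested dose; inconclusive means primary hits over the limit that were never retested; inactive means the rest.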
# Experiment: ADP Hunter readout inhibition without MgcRacGAP – biochemical, coupled enzyme counter-screen, artefact control for MgcRacGAP inhibitor project, dose response (AID 624351);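 further: signal is the ADP detection kit reading of free GDP without any GAP enzyme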;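 on inhibition: 0% = median positive control wells and 100% = median negative control wells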
# Details: fluorescence, no MgcRacGAP; series mostly up to 80 µM; inhibition: at the top concentration
SMILES,IC50,inhibition
O=C(Nc1ccccc1Cl)/C(Cl)=C(\Cl)S(=O)c1ccccc1 (stereo not given),–,5.09%
CC1(C)CC(=O)C(C(C2=C(O)CC(C)(C)CC2=O)c2cccs2)C(=O)C1 (stereo not given),–,1.47%
Cc1cc(C)c(C)c(S(=O)(=O)Nc2ccc(O)cc2)c1C,48.5 µM (active),–
Cc1cc(C(=O)NNC(=O)/C=C/c2ccco2)c(C)o1,–,-9.14%
CCN(Cc1ccccc1)c1ccc(/C=N/N2CCOCC2)cc1,57.8 µM (active),–
CN(C)c1ccc(NC(=O)CN2C(=O)c3ccccc3C2=O)cc1,83.9 µM (active),–
N#C/C(=C\c1ccc(N2CCOCC2)o1)c1nc2ccccc2[nH]1,13.5 µM (active),–
Cc1ccc(OCCCN2CCCC2)c(C)c1,–,20.9%
Cc1cc(C)n(CCC(=O)N/N=C/c2ccc(O)cc2)n1,74.1 µM (active),–
O=[N+]([O-])c1ccc(Sc2cccc3cccnc23)c([N+](=O)[O-])c1,–,5.21%
Oc1ccc(N=Cc2cc(Br)c(N3CCOCC3)o2)cc1,64.7 µM (active),–
COc1ccc(/C=C2\C(=O)NC(=O)c3ccccc32)cc1OC,–,-4.57%
Oc1ccc(Nc2ccnc3cc(Cl)ccc23)cc1,26.3 µM (active),–
CCN1CCN(CC(=O)Nc2ccc(C)c(Br)c2)CC1,–,19.2%
CC[N+](CC)(CC)CCCCOc1ccc2c(c1)C(=O)c1cc(OCCCC[N+](CC)(CC)CC)ccc1-2,–,8.56%
COc1cccc2[nH]c(C(=O)NN)c(N)c12,–,19.8%
CCN(Cc1ccncc1)Cc1ccc(OC)cc1OC,–,7.38%
CC(C)(c1ccccc1)c1ccc(OCC(O)CNC2CCN(Cc3ccccc3)CC2)cc1 (stereo not given),–,27.9%
Oc1ccc(CCc2ccccn2)cc1,44.9 µM (active),–
COc1cc(N=Nc2c(C)n(C)n(-c3ccccc3)c2=O)ccc1N,47.2 µM (active),–
COc1cc(/C=C2\C(=O)N(CCC#N)N=C2C)ccc1OCC(=O)Nc1ccccc1,–,-5.99%
COc1cc(/C=C(\C#N)C(=O)c2c[nH]c3ccccc23)cc(OC)c1O,51.3 µM (active),–
Nc1c(/C=C2/C=CC(=O)C(O)=C2)c(=O)nc2sc(CC(=O)N3CCCC3)nn12,59.4 µM (active),–

SMILES,IC50,inhibition
C/C(=N\NC(=O)CSc1nc2ccccc2o1)c1ccc(O)cc1,68.9 µM (active),–
CC1=CC(C)(C)N(C(=O)CNC2CCCC2)c2cc(C)ccc21,–,20.2%
CC1(C)CC(=O)C(C=Nc2ccc(N)cc2)=C(O)C1,82.4 µM (active),–
COc1ccc(CN2CCN(Cc3ccccc3F)CC2)cc1OC,–,21.7%
Cc1ccc(NCCCCO)cc1C,43.3 µM (active),–
COCCCn1c(=S)[nH]c2sc3c(c2c1=O)CCCC3,30.9 µM (active),–
CCS(=O)(=O)c1nn2c(N)c(/C=C3/C=CC(=O)C(OC)=C3)c(=O)nc2s1,39.6 µM (active),–
N#CC1=C(S)N(c2ccc(F)cc2)C(c2ccco2)NC1=O (stereo not given),–,-0.4%
CCOc1cccc2cc(C(=O)Oc3ccc(OC)cc3)c(=O)oc12,–,20.3%
COCCCNC(=S)N1CCN(Cc2ccc3c(c2)OCO3)CC1,–,12.6%
O=C(COc1cccc2cccnc12)N/N=C/c1ccc(O)cc1,80 µM (active),–
Cc1cc(-c2ccccc2)nc2c(Br)c(=O)[nH]n12,–,3.62%
Nc1ccc(Nc2nc(-c3cc4ccccc4oc3=O)cs2)cc1,–,24.4%
COc1ccc(O)c(/C=N/NC(=O)c2c(C)nnn2-c2nonc2N)c1,–,3.93%
Cc1oc(-c2ccccc2)cc1C(=O)Nc1ccc(N(C)C)cc1,65.5 µM (active),–
Cc1cc(NCCCCCCCNc2cc(C)nc3cc([N+](=O)[O-])ccc23)c2ccc([N+](=O)[O-])cc2n1,–,20.3%
CCCCNc1cc(NC(C)=O)cc2cc(OC)c(OC)cc12,52.3 µM (active),–
O=C(O)c1ccc2c(c1)[C@@H]1C=CC[C@@H]1[C@H](c1ccccn1)N2,–,0.72%
CN(C)CCCNCC(=O)c1c(-c2ccccc2)n(C)c2ccccc12,–,-1.7% [at 10 µM]
Cc1cc(C)c(S(=O)(=O)Nc2ccc(N(C)C)cc2)c(C)c1-n1cnnn1,44.4 µM (active),–
CN(CC(=O)NCc1ccncc1)S(=O)(=O)c1ccc(Cl)cc1,–,0.47%
Nc1nc2c(s1)CCc1ccccc1-2,48.5 µM (active),–
O=C(N/C(=C\c1ccc(O)cc1)C(=O)N1CCCCC1)c1ccccc1,54.1 µM (active),–

SMILES,IC50,inhibition
Cc1ccc(-c2cnc(NCc3cc4c(cc3[N+](=O)[O-])OCO4)n2C)cc1C,–,26.1%
Cc1ccccc1OCCN1CCCC1,–,14.1%
COc1cc(/C=C2\SC(=Nc3ccccc3)NC2=O)cc(Cl)c1O,82 µM (active),–
Cn1cccc1/C=N/N1CCN(c2ccccc2)CC1,78.7 µM (active),–
O=C(COc1ccccc1C(=O)N/N=C\c1ccc(O)c(O)c1)N/N=C/c1ccc(O)c(O)c1,28.8 µM (active),–
O=S(=O)(Nc1ccccc1F)c1cccc(NC(=S)NCCN2CCOCC2)c1,–,2.85%
Nc1nc(N)c2[nH]c(=S)[nH]c2n1,–,29.5%
O=C1C(Cl)=C(NC(=O)c2ccccc2)C(=O)C(Cl)=C1NC(=O)c1ccccc1,–,-0.63%
Oc1cc(O)cc(-c2cc3ccc(O)cc3o2)c1,25 µM (active),–
COc1ccccc1NC(=O)NNC(=O)c1ccc2ccccc2c1O,–,8.21%
O=C(Nc1ccc(Oc2nnc(-c3ccccc3)c3ccccc23)cc1)c1ccccc1,–,6.04%
Cc1ccccc1SCC(=O)OCC(=O)Nc1ccc(N(C)C)cc1,81.6 µM (active),–
CCN(CC)c1ccc(/C=C2/SC(=O)N(C(C)C)C2=O)o1,58.5 µM (active),–
O=C(CN1CCN(C2CCCCC2)CC1)Nc1ccccc1-c1ccccc1,–,27.4%
CCN(CC)c1ccc(/C=N/N2CCN(Cc3ccccc3)CC2)cc1,75.1 µM (active),–
O=C(CN1CCN(Cc2ccccc2)CC1)NC(c1ccccc1)c1ccccc1,–,15.2%
CN1CC(=O)N(CC(=O)Nc2ccc(N(C)C)cc2)c2ccccc2C1=O,58.4 µM (active),–
CC1(C)OC(C)(C)/C(=C/Nc2ccc(O)cc2)C1=O,22.2 µM (active),–
Oc1cc(Br)ccc1C=Nc1ccc(N2CCCCC2)cc1,4.33 µM (active),–
COc1cc(/C=N/NC(=O)C(=O)Nc2ccccn2)ccc1O,27.8 µM (active),–
COc1cccc2cc(C(=O)Oc3ccc(NC(C)=O)cc3)c(=O)oc12,–,29.4%
CCn1c(SCC(=O)Nc2ccc(N(C)C)cc2)nnc1-c1cccc(C)c1,70.3 µM (active),–
OCCN1CCN(Cc2ccc3ccccc3c2)CC1,–,17.6%

SMILES,IC50,inhibition
COc1ccc(N2CCC(CNC(=S)Nc3cccc(C)c3)C2)cc1 (stereo not given),72.2 µM (active),–
C/C(CCc1ccccc1)=N\NC(=O)C1C2CCCCC21 (stereo not given),–,0.53%
CN(C)S(=O)(=O)c1cc(NC(=O)CNCCN2CCOCC2)ccc1Cl,–,12.1%
O=C(CN1CCN(c2ccc(O)cc2)CC1)NCC(=O)Nc1ccc(F)c(F)c1F,61.8 µM (active),–
CCN(CC)CCOc1ccc2c(c1)C(=NNC(=O)c1ccccn1)c1cc(OCCN(CC)CC)ccc1-2,–,25.5%
N#C/C(=C/c1ccc(N2CCOCC2)o1)c1nc2ccccc2[nH]1,38.6 µM (active),–
O=C(c1cccc(F)c1)N1CCN(C2CCCCC2)CC1,–,18.3%
Oc1ccc(NC(=S)Nc2ccc(O)cc2)cc1,46.5 µM (active),–
Cn1c(-c2cccc([N+](=O)[O-])c2)cnc1NCc1cccc([N+](=O)[O-])c1,–,22.6%
COc1cc(/C=N/N=C2/NC(=O)C(c3ccccc3)S2)ccc1O (stereo not given),41.6 µM (active),–
Nc1ccc2nc(Cc3ccccc3)[nH]c2c1,72.6 µM (active),–
CC(C)(C)N1C(=O)c2ccc(C(=O)Nc3ccc(O)cc3)cc2C1=O,29.7 µM (active),–
CC[n+]1ccc(/C=C/c2ccc(N(C)C)cc2)c2ccccc21,47 µM (active),–
CCC(=O)c1ccccc1OCCN1CCN(CC)CC1,–,23.5%
Cc1cc(C)nc(N/N=C/c2c[nH]c3ccccc23)n1,55.4 µM (active),–
N#CC1=C(Nc2ccccc2Cl)SC(c2ccccc2O)NC1=O (stereo not given),–,6.23%
O=C(COc1ccccc1)NCC(=O)N/N=C/c1ccc(O)cc1O,66.1 µM (active),–
CN(C)c1ccc(N=Cc2nc(-c3ccccc3)oc2OC(=O)c2cccc(Cl)c2)cc1,–,12.6%
Cn1c(=O)c2c([nH]c(=S)n2CCCc2ccccc2)n(C)c1=O,11.4 µM (active),–
CN=c1scc(-c2ccco2)n1/N=C/c1ccc(O)c(O)c1,43.9 µM (active),–
CCOC(=O)c1[nH]c2ccc(C)cc2c1N,27.2 µM (active),–
Cc1ccc2oc(=O)c(/C=C(\O)c3ccccc3)nc2c1,59.2 µM (active),–
Cc1ccc(NCCN(C)C)c2c(=O)c3cc(O)ccc3sc12,46.3 µM (active),–

SMILES,IC50,inhibition
COc1cc(NC(=O)COC(=O)/C=C/c2ccc(O)c(OC)c2)cc(OC)c1,36.1 µM (active),–
COc1cc(C(C[N+](=O)[O-])c2c(N)n(C)c(=O)n(C)c2=O)ccc1O (stereo not given),–,28.1%
COc1cc(CNc2ccc3[nH]c(=O)[nH]c3c2)ccc1OCc1ccccc1,–,21.1%
O=C1C=CC(=O)c2c(O)c(N3CCN(CCO)CC3)c(Cl)c(O)c21,–,5.58%
CN(C)c1ncc(C2=C(Cl)C(=O)C(N3CCCC3)=C(Cl)C2=O)s1,–,-12.5% [at 10 µM]
Nc1ccc(Nc2nc(-c3ccncc3)cs2)cc1,9.43 µM (active),–
COc1cc(/C=N/NC(=S)NC2CC3CCC2C3)ccc1O (stereo not given),55.3 µM (active),–
CCN(CC)CCn1c2ccccc2c(=O)c2c(O)ccc(O)c21,–,-1.29%
c1cc(CN2CCN(C3CCCCCC3)CC2)ccn1,–,23.8%
CCn1c(=S)[nH]c2sc3c(c2c1=O)CCCC3,35 µM (active),–
Cc1ccc(C(C2=C(O)CC(C)(C)CC2=O)C2C(=O)CC(C)(C)CC2=O)o1 (stereo not given),–,-3.3%
COc1ccc(NC(C)c2cc(Cl)ccc2O)cc1 (stereo not given),61.5 µM (active),–
Cc1ccc(-n2sc3cc(F)ccc3c2=O)c(C)c1,–,13.5%
N#CC(C#N)=C1C=CC=CN1/C(=C\c1ccco1)C(=O)c1ccc(Cl)cc1,–,-0.35%
O=C(Nc1ccc(O)cc1)c1ccc2c(c1)C(=O)N(Cc1ccccc1)C2=O,–,22.7%
O=[N+]([O-])c1cnc(Sc2ccncn2)c([N+](=O)[O-])c1,–,-3.25%
CN(C)CCCn1c(SCc2ccc(Cl)cc2)nnc1-c1ccncc1,–,13%
CCOc1ccc(C2NC(=O)C(C#N)=C(S)N2c2ccc(OC)cc2)cc1OC (stereo not given),–,2.78%
Nc1ccc2cc3[nH]c4cc(N)ccc4c3nc2c1,–,-9.55%
COc1cc(/C=N/NC(=O)CNC(=O)c2ccco2)ccc1O,36.8 µM (active),–
CCN(CC)CCCC(C)NC(=O)c1c(NC(=O)c2ccccc2)sc2c1CCCC2 (stereo not given),–,14.1%
C/C(=N\Nc1nc2ccccc2[nH]1)c1ccc(C)o1,82.2 µM (active),–
Cc1ccc(C)c(OCCCCN2CCCCC2)c1,–,3.5%
